This is part of a sample that, as a whole, favours compounds with a hit. Of some 83,000 tested, about 20% had one in any assay.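 Results are percent growth after 48 hours of single-concentration exposure. 100 means growth as in untreated cells, lower positive values show inhibition; negative values down to -100 show cell death.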 Unmarked numbers belong to inactive results. Active and inactive are the calls of the source. How the source made its calls: active means growth percent below 10; inactive means the rest.

Test systems include DU-145 prostate; K-562 leukemia; MALME-3M melanoma; MDA-MB-231 breast; RXF 393 renal; SF-268 CNS; SF-295 CNS; SF-539 CNS; UACC-257 melanoma; M14 melanoma.
Assay in all cases: NCI-60 one-dose screen, 48 h (100 = growth as untreated, 0 = no growth, -100 = all killed)
Conditions in all cases: 10 µM unless noted

With `Oc1ccccc1/C=N/N=C/c1c(O)ccc2ccccc12`, the growth in the test with DU-145 prostate is 96.9%; with K-562 leukemia it was 78.5%; in the test with MALME-3M melanoma, 91.3%; in the test with MDA-MB-231 breast it was 69.9%; with RXF 393 renal, 109%; in the test on SF-268 CNS, 92.5%. The growth was 98.1% in the test with SF-295 CNS, 96.9% with SF-539 CNS, 98.2% with UACC-257 melanoma and 80% with M14 melanoma.
On to `CCCCCCNc1nc(N2CCOCC2)c2[nH]c(NCCCCCC)nc2n1`, for which the growth was -88.1% (active) in the test on DU-145 prostate; -52.4% (active) in the test with K-562 leukemia; -62.2% (active) in the test on MALME-3M melanoma; -94.4% (active) in the test on MDA-MB-231 breast; -84.9% (active) with RXF 393 renal; -92.8% (active) with SF-268 CNS. The growth in the test on SF-295 CNS is -61.8% (active); in the test on SF-539 CNS, -94.4% (active); in the test on UACC-257 melanoma, -95.4% (active); in the test with M14 melanoma it was -98% (active).
As to `CCCNC(=O)Oc1ccc(/C(=C(/CC)Cc2ccccc2)c2ccc(OCCN(CC)CC)cc2)cc1`, the growth was 86.1% in the test on DU-145 prostate; -31.9% (active) in the test on K-562 leukemia; 79.6% with MALME-3M melanoma; 60.8% with MDA-MB-231 breast; 66.8% with RXF 393 renal; 71.4% in the test with SF-268 CNS. Besides, the growth with SF-295 CNS is 97.8%; with SF-539 CNS, 89.7%; in the test on UACC-257 melanoma it was 82.6%; with M14 melanoma, -35.3% (active).
As to `COc1cc(-c2nn(-c3ccc(NC(=O)Nc4cc(C(F)(F)F)cc(C(F)(F)F)c4)cc3)cc2-c2ccncc2)ccc1Cl`, the growth was 16.8% with DU-145 prostate; 17.2% in the test with K-562 leukemia; -1.21% (active) in the test on MALME-3M melanoma; -18.7% (active) with MDA-MB-231 breast; -2.81% (active) with RXF 393 renal; 14.1% in the test with SF-268 CNS. Besides, the growth was -34.8% (active) in the test on SF-295 CNS, 15.8% in the test on SF-539 CNS, -1.38% (active) in the test on UACC-257 melanoma and 4.73% (active) in the test on M14 melanoma.
As for `COc1cccc(-c2cc(-c3cc4ccccc4oc3=O)nc(N)n2)c1`, the growth in the test with DU-145 prostate is 112%; with K-562 leukemia, 99%; with MALME-3M melanoma it was 121%; with MDA-MB-231 breast, 90.4%; with RXF 393 renal it was 108%; in the test on SF-268 CNS, 101%. For the same compound, the growth in the test with SF-295 CNS was 125%; in the test on SF-539 CNS, 132%; in the test with UACC-257 melanoma, 108%; with M14 melanoma, 100%.
`Nc1nc(-c2cccc(Br)c2)cc(-c2cc3ccccc3oc2=O)n1`: the growth is 111% in the test on DU-145 prostate; 104% in the test on K-562 leukemia; 123% in the test on MALME-3M melanoma; 104% in the test on MDA-MB-231 breast; 110% in the test with RXF 393 renal; 100% in the test with SF-268 CNS. Besides, the growth is 131% with SF-295 CNS, 110% in the test on SF-539 CNS, 106% in the test with UACC-257 melanoma and 103% with M14 melanoma.
With `CC[C@H](Nc1ncnc2nc[nH]c12)c1nc2cccc(NCc3ccc(C(=O)NO)o3)c2c(=O)n1-c1ccccc1`, the growth was 101% in the test on DU-145 prostate; 102% with K-562 leukemia; 77.1% in the test on MALME-3M melanoma; 113% in the test with MDA-MB-231 breast; 110% in the test on RXF 393 renal; 84.1% in the test with SF-268 CNS. Further, the growth with SF-295 CNS was 102%; with SF-539 CNS, 100%; in the test with UACC-257 melanoma, 102%; in the test with M14 melanoma, 103%.
As to `CC(=O)CCS(=O)c1ccccc1` (stereo not given), the growth in the test on DU-145 prostate was 103%; in the test on K-562 leukemia, 98.9%; in the test on MALME-3M melanoma, 97.2%; with MDA-MB-231 breast, 106%; in the test with RXF 393 renal, 99.7%; with SF-268 CNS, 94.9%. The growth with SF-295 CNS is 97.6%; in the test on SF-539 CNS, 113%; in the test on UACC-257 melanoma it was 99.5%; with M14 melanoma, 105%.
On to `c1cc(C2CCCCC2)ccc1OCCCCCCN1CCNCC1`, for which the growth was 17.9% in the test with DU-145 prostate; -42.1% (active) with K-562 leukemia; 52.7% in the test with MALME-3M melanoma; 33.4% in the test on MDA-MB-231 breast; 32% with RXF 393 renal; 54.5% in the test with SF-268 CNS. For the same compound, the growth is 73.1% in the test on SF-295 CNS, 32.4% with SF-539 CNS, 73.1% in the test with UACC-257 melanoma and 40.3% in the test on M14 melanoma.
Regarding `CCCCCCCCC1OC1CCCCCCCC(=O)O` (stereo not given), the growth in the test on DU-145 prostate is 116%; in the test on K-562 leukemia it was 116%; in the test on MALME-3M melanoma, 90.1%; in the test with MDA-MB-231 breast, 94.6%; in the test on RXF 393 renal, 101%; in the test on SF-268 CNS, 107%. Also, the growth with SF-295 CNS is 97.4%; in the test with SF-539 CNS, 93.5%; in the test with UACC-257 melanoma, 95.3%; in the test on M14 melanoma, 105%.
For `CCC(C)C1NC(=O)C(CCCCN)NC(=O)C(CCCCN)NC(=O)C(CC(C)C)NC(=O)C(CCCCN)NC(=O)C(C(C)CC)NC(=O)C(C(C)C)NC(=O)C(C(C)CC)NC(=O)C(CCCCN)NC(=O)C(CCCCN)NC(=O)C(C)NC(=O)C(CCCCN)NC(=O)C(CC(C)C)NC1=O` (stereo not given), the growth in the test with DU-145 prostate was 25.5%; in the test on K-562 leukemia, 9.18% (active); in the test with MALME-3M melanoma it was 9.48% (active); in the test with MDA-MB-231 breast, -0.123% (active); in the test on RXF 393 renal it was 45.2%; in the test on SF-268 CNS it was 19.5%. The growth is 27.4% in the test with SF-295 CNS, 67.5% with SF-539 CNS, 7.94% (active) with UACC-257 melanoma and 22.2% with M14 melanoma.
For `COc1ccc(C(=O)N2N=C(c3ccc(Br)cc3)CC2c2cn(-c3ccccc3)nc2-c2ccccc2)cc1` (stereo not given), the growth was 47.2% in the test on DU-145 prostate; 43.4% with K-562 leukemia; 73.1% in the test with MALME-3M melanoma; 61.3% in the test on MDA-MB-231 breast; 82.4% with RXF 393 renal; 71.9% in the test with SF-268 CNS. Also, the growth in the test on SF-295 CNS was 70.9%; with SF-539 CNS, 92.4%; in the test on UACC-257 melanoma, 79.6%; in the test with M14 melanoma, 39.1%.
As to `N#Cc1c2cccnc2c2nnc3cc(Cl)c(Cl)cc3n12`, the growth is 36.4% in the test on DU-145 prostate; 5.64% (active) in the test with K-562 leukemia; 25.6% in the test with MALME-3M melanoma; 2.64% (active) in the test on MDA-MB-231 breast; -3.12% (active) with RXF 393 renal; 16.8% in the test on SF-268 CNS. Further, the growth was 80.8% in the test on SF-295 CNS, 35.1% in the test on SF-539 CNS, 73.1% with UACC-257 melanoma and 78.1% in the test with M14 melanoma.
Take `O=C1N/C(=N\c2nnc(-c3ccc(O)cc3)s2)S/C1=C\c1ccccc1O`: the growth was 95.2% in the test with DU-145 prostate; 103% in the test with K-562 leukemia; 82.8% in the test with MALME-3M melanoma; 99.4% in the test on MDA-MB-231 breast; 113% with RXF 393 renal; 90.7% in the test on SF-268 CNS. Further, the growth is 94% in the test on SF-295 CNS, 101% with SF-539 CNS, 102% with UACC-257 melanoma and 91.1% with M14 melanoma.

The values above are taken from PubChem BioAssay (NCI).
